LMP1 NFkB inh – Epstein-Barr LMP1 NF-kappaB reporter inhibition | inhibition, % at 12.5 µM | LMP1-induced NF-kappaB luciferase reporter cells, luminescence | AID 504558 | 350,000 compounds, 0.69% hits; in the data active = inhibition above about 41%;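 also: 0% = neutral control wells and 100% = reference inhibitor control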
TROY signal inh – blocks TROY-dependent signaling in reporter cells. 360,000 compounds, 0.98% hits. inhibition, % at 10 µM. Q293 LMP1-TROYcd NF-kB luciferase reporter, 4 h;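 active = compounds whose plate-normalised and pattern-corrected inhibition of the luciferase reporter signal at the single screening dose is 50% or more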
TWEAK Fn14 block – blocks TWEAK-Fn14 interaction in a reporter cell assay | inhibition, % at 10 µM | TWEAK-stimulated Fn14 reporter cells, luciferase luminescence, 8 h | AID 1159606 | 360,000 compounds, 2% hits; in the data active = inhibition above about 50%
MITF TRPM1 inh – reduces MITF-dependent TRPM1 promoter luciferase signal; SK-MEL-5 TRPM1 promoter luciferase, 24 h; inhibition, % at 12.5 µM; 330,000 compounds, 0.83% hits;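 active = mean inhibition across replicates of 60% or more, whatever share of single replicates reaches that level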
HIF-2a block – HIF-2a inhibition | 786-0 RCC cells HIF-2a reporter, luciferase luminescence, overnight | inhibition, % at 18.8 µM | 360,000 compounds, 0.72% hits;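 active = inhibition of the luminescence signal of 40% or more relative to plate controls, in a single-dose primary screen at 18.75 µM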
Shn3 inh set2 – Schnurri-3 reporter inhibition in Clone20 osteoblasts; AID 588674; inhibition, % at 12.5 µM; Clone20 osteoblast Shn3 3'UTR firefly luciferase, 24 h; 360,000 compounds, 0.52% hits;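 active = mean inhibition of at least 75% with every replicate also reaching 75%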;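 also: 0% = median of neutral control wells and 100% = pilot-screen positive control compound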
The depositor's hits bear a star; ? = inconclusive; . = no result given; ! = a repeat was not active. The list is not random: actives were taken first. Their share in the collection is about 3.4%.

SMILES | LMP1 NFkB inh | TROY signal inh | TWEAK Fn14 block | MITF TRPM1 inh | HIF-2a block | Shn3 inh set2
Nc1c(C(=O)Nc2ccc(S(=O)(=O)N3CCCC3)cc2)sc2nc3ccc(OC(F)(F)F)cc3cc12 | -238 | -27 | 2 | 83* | -129 | 61
CCCCn1c(NC(=O)c2ccco2)c(S(=O)(=O)c2ccc(C)cc2)c2nc3ccccc3nc21 | 9 | 66* | 72* | -9 | 2 | -13
Cc1cc(C)cc(C(=O)NCC(=O)N2CCC(C(N)=O)CC2)c1 | 5 | -3 | 3 | 15 | 3 | 3
O=C(O)c1cc(S(=O)(=O)N2CCCCC2)ccc1N1CCCC1 | -3 | -13 | -8 | 3 | 5 | 12
COC(=O)c1cnn(-c2nc(OC)cc(OC)n2)c1C | 5 | -4 | 14 | -12 | 2 | -13
Cc1cc2cc(CN(Cc3ccco3)S(=O)(=O)c3c(C)ccc4nsnc34)c(=O)[nH]c2cc1C | 44* | -11 | 27 | 56 | 26 | 11
CCOc1ccc(CCNC(=O)COC(=O)Cn2nc(C)c([N+](=O)[O-])c2C)cc1OCC | 4 | 10 | -11 | 0 | 8 | 6
CNC(=S)Nc1ccc(Br)cc1 | 11 | 61* | 32 | 12 | -1 | 15
COc1ccc2c(C)nc(Nc3nc(C)c(C)c(=O)[nH]3)nc2c1 | -167 | 12 | 53* | 1 | -82 | 5
O=C(CCC(=O)N1CCOc2ccccc21)NC1CCCCCC1 | -1 | 0 | -7 | . | -16 | -12
Cc1cc(C(F)(F)Cl)n2ncc(-c3ccccn3)c2n1 | 1 | -9 | -6 | 14 | -45 | -21
COC(=O)N1C(=O)[C@](c2ccccc2)(C2CCCC2)N1C(=O)OC | 1 | 30 | 47 | 14 | 27 | 11
O=C(N/N=C/c1ccccc1C(=O)O)c1ccc(COc2cccc3cccnc23)cc1 | 7 | -11 | 0 | 3 | -5 | 2
Cc1ccc(C(O)c2ncc(-c3ccccc3C)[nH]2)cc1F (stereo unspecified) | . | -3 | -4 | . | -57 | 3
CC(=O)c1cccc(S(=O)(=O)N2CCC(C(=O)Nc3cccc(C(=O)NC4CC4)c3)CC2)c1 | -6 | 62* | -17 | 13 | 9 | -24
Cc1ccc2sc(N(CCCN(C)C)C(=O)c3ccc(S(=O)(=O)N4CCc5ccccc5C4)cc3)nc2c1C | -20 | -80 | -73 | 65* | 27 | 38
CN(c1ccc(O)cc1)c1nc(-c2ccccc2)cs1 | -7 | -44 | 55* | -54 | -235 | -25
O=C(CNC(=O)c1cccs1)c1ccc(Br)cc1 | -22 | -7 | 55* | -116 | -215 | -55
Cc1nn(-c2ccccc2)c(C)c1/C=N/NC(=O)CSc1nnc(SCc2ccc(Cl)cc2)s1 | -28 | 18 | 83* | -2 | -164 | 2
CCOC(=O)N1CCc2cc(OC)c(OC)c3c2c1cc1cc(OC)c(OC)cc13 | 1 | 15 | 54* | 22 | -28 | 5
CC1=C(C(=O)N2CCOCC2)CC(CC(=O)NCc2ccco2)C(=O)N1CCC1=CCCCC1 (stereo unspecified) | -3 | -7 | -13 | . | -4 | -20
O=C(NCCc1ccc(F)cc1)c1coc(=O)c(Br)c1 | -20 | -7 | 90* | 16 | 13 | -11
CCc1ccc(C(=O)C(C)OC(=O)Cc2n[nH]c(=O)c3ccccc23)cc1 (stereo unspecified) | -3 | 13 | 5 | -4 | 18 | -6
O=C(Nc1ncccc1O)c1ccc(OCC2CCCO2)cc1 (stereo unspecified) | 76* | 0 | 39 | 3 | -51 | 11
C=CCNc1nc2cc(-c3cccc(Cl)c3)sc2c(=O)n1C | . | -43 | -19 | . | -136 | -30
SMILES | LMP1 NFkB inh | TROY signal inh | TWEAK Fn14 block | MITF TRPM1 inh | HIF-2a block | Shn3 inh set2
O=C(/C=C/Nc1ccc(Br)cc1F)c1ccco1 | 39 | 18 | 63* | 29 | 10 | 18
Cc1ccsc1/C=N/NC(=O)CSCc1ccc(Cl)cc1 | 4 | -62 | -27 | -9 | -10 | -3
COC(=O)c1ccc(NC(=O)CN2C(=O)c3ccccc3S2(=O)=O)cc1 | -9 | 17 | 28 | 3 | 17 | 0
O=C(CCn1ccc2cc(S(=O)(=O)N3CCCC3)ccc21)NCCc1ccccc1 | 72* | -4 | 5 | -5 | -3 | -1
CCCCCn1c(NC(=O)c2ccco2)c(S(=O)(=O)c2ccc(C)cc2)c2nc3ccccc3nc21 | 9 | 65* | 67* | -1 | -9 | 2
CCc1cc2c(COC(=O)c3cccc(NS(C)(=O)=O)c3)cc(=O)oc2cc1O | 2 | 53* | 55* | 2 | -9 | -23
COc1ccc(C(=O)Nc2ccccc2C(N)=O)cc1 | -9 | -45 | -16 | -84 | -343 | -54
CCC(C(=O)NC(C)CCc1ccccc1)n1nc(C)n2c(cc3occc32)c1=O (stereo unspecified) | -6 | 7 | 100* | 18 | 13 | 3
O=C(c1ccccc1)C(CN1CCCCC1)c1ccccc1 (stereo unspecified) | 55* | 8 | 71* | 97* | 27 | ?
COC(=O)c1ccc(COc2cccc3c2CCN(Cc2cccc(C)c2)C3=O)o1 | 12 | 38 | 55* | 13 | 20 | 20
O=C(c1cccc(Cl)c1)N1CCN(c2ccccn2)CC1 | -4 | -16 | 7 | -5 | -3 | -9
Cc1nn2cc(-c3ccccc3)nc2[nH]c1=O | -1 | -4 | -10 | 1 | -38 | -17
CCOc1ccc(NC(=O)COC(=O)C2COc3ccccc3O2)cc1 (stereo unspecified) | -4 | -14 | 11 | . | 4 | 6
COc1cc(N=c2ssnc2Cl)c(OC)cc1Cl | 4 | 2 | 9 | 18 | -7 | 95*!
Cn1cnnc1SCC(=O)Nc1ccc2ccccc2c1 | -1 | -18 | 6 | -22 | -85 | -28
C=CCn1c(SCC(=O)N(C(C)CC)C2CCS(=O)(=O)C2)nc2ccccc2c1=O (stereo unspecified) | -6 | -7 | -4 | -4 | 25 | 15
O=C(CSc1ncccc1-c1nc2ccccc2[nH]1)N1CCCCC1 | 9 | 45 | 58* | 3 | -48 | -3
COc1ccc(C(CNC(=O)Nc2ccccc2)N2CCN(C)CC2)cc1 (stereo unspecified) | 52* | -7 | -9 | -3 | -17 | 3
CC(C)c1cc(C(=O)N2CCCC(Nc3ccc(F)cc3)C2)n[nH]1 (stereo unspecified) | -7 | 3 | -3 | -18 | -36 | -7
Cc1ccc([C@H]2C[C@@H](n3cc(COC(=O)c4ccccc4)nn3)[C@H](O)CN2C(=O)c2cccs2)cc1 | 13 | -11 | 6 | . | 8 | -3

Screening results deposited in PubChem by several laboratories.
